Data: PubChem BioAssay
Values joined by “and” are separate entries in the source; they are usually repeats but may differ in a detail not shown here. Equal values may be shown once. Active and inactive are the calls of the source.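 How the source made its calls, unless noted: active means normalized viability below 100% at a tested concentration; inactive means the rest.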

What was measured:
[1] = Wnt pathway potentiators raising nuclear beta-catenin – imaging, WNT3A-conditioned medium, mouse C2C12, NPC library, primary screen (AID 1117326; in the data active means nuclear beta-catenin stimulation mostly above about 4.2%, no sharp cut-off; inactive means mostly below about 10%); details: stronger effect = higher value
[2] = stimulators of insulin release from INS-1E, primary screen, cell-based, 5 mM glucose, NPC library (AID 1117329;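 active means compound raises insulin release from rat beta cells at 5 mM glucose, no numeric limit stated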); details: rat INS-1E insulin secretion, at 10 µM, stronger effect = higher value
[3] = growth inhibition of GSK3B-pretreated HCT116 cells – cell-based, CellTiter-Glo, 0.2 to 20 µM (AID 1117336;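 active means compounds lowering colon cancer cell viability after pretreatment blocking the GSK3B kinase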); details: HCT116 viability after GSK3B inhibitor, at 20 µM, stronger effect = higher value
[4] = inhibition of endothelial tube formation, primary screen, imaging, VEGF stimulated, CD31 staining, tube area, NPC library (AID 1117340;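 active means compound that reduces growth-factor-driven endothelial tube area in a mixed cell culture, no cutoff stated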); details: VEGF-stimulated ADSC/ECFC co-culture, at 10 µM, stronger effect = higher value
[5] = GLP1 release stimulators, primary, NCI-H716, NPC library (AID 1117341;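 active means compound raises GLP1 secretion from the human gut endocrine cells, with no numeric limit stated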); details: NCI-H716 cells, at 10 µM, stronger effect = higher value
[6] = HCT116 colon cancer cell growth inhibition, primary screen, CellTiter-Glo luminescence, NPC library (AID 1117342;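 active means compounds that lower survival of HCT116 colon cancer cells in the luminescence readout, no numeric limit stated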); details: at 20 µM (top of the series)
[7] = reduced SW480 viability measured with CellTiter-Glo, NPC library, primary (AID 1117343;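 active means compounds that lower viability of the colon cancer cells in the luminescence readout, with no numeric limit stated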); details: CellTiter-Glo luminescence; at 20 µM (top of the series)
[8] = NPC library primary testing for decreased DLD-1 cell viability via CellTiter-Glo (AID 1117346;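 active means compounds that lower survival of DLD-1 colon cancer cells in the luminescence readout, no cutoff given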); details: DLD-1 viability, CellTiter-Glo luminescence; at 20 µM (top of the series)
[9] = target: 6-phosphogluconate dehydrogenase, decarboxylating (Homo sapiens) (UniProt P52209); experiment: inhibition of human phosphogluconate dehydrogenase – biochemical, recombinant enzyme, NADPH absorbance, primary screen (AID 1159550;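 active means at least 20% inhibition of 6-phosphogluconate dehydrogenase activity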); details: recombinant 6PGD, NADPH absorbance 341 nm; at 10 µM; stronger effect = higher value
Chain of 6-phosphogluconate dehydrogenase, decarboxylating (Homo sapiens) (P52209 whole entry, looked up): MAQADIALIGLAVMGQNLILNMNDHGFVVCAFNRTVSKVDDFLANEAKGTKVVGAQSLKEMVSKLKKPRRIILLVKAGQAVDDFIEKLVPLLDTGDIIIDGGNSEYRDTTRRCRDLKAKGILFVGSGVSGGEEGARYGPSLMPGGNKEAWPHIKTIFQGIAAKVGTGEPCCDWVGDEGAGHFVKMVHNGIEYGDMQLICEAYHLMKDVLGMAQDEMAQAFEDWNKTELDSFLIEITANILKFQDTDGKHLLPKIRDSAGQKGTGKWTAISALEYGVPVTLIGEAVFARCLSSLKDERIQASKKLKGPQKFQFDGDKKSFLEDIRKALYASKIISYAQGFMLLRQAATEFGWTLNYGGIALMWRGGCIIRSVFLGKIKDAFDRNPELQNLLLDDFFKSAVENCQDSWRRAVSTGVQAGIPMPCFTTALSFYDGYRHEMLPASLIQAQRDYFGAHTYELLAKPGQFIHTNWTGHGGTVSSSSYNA

[10] = modulation of C. elegans fzo-1 (AID 1259413; call rule not given here;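 further: fzo-1 mutant C. elegans worms in liquid wells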); details: C. elegans fzo-1 modulator screen, mean read-out; stronger effect = higher value
[11] = EMT-state selective cytotoxicity in co-culture – imaging, PC-3E GFP, TEM4-18 mCherry, primary screen (AID 1345086;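 active means compounds killing one labelled cell type while sparing the other, by normalised counts and ratio limits, not self-fluorescent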;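 on all read-outs here: cells exposed to compound for 72 h before imaging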;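 on red/green cell ratio (normalised): normalised mesenchymal count divided by normalised epithelial count so high means epithelial killing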); details: PC-3E GFP / TEM4-18 mCherry co-culture, imaging cell counts, at 1 µM; for red/green cell ratio (normalised): actives lie on both sides, counts scaled to control wells, 1 = unselective
[12] = MELAS cybrid and Rieske KO viability enhancers – cell-based, MELAS cybrids, Rieske KO mouse fibroblasts, CellTiter-Glo, primary screen (AID 1508586;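 active means mean z-score across replicates of 1.96 or higher in either the MELAS or the Rieske mutant cell line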;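 further: z relative to plate mean and SD of compound and empty wells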); details: low glucose
[13] = drug combination growth inhibition, ovarian cancer – cell-based, oncology-focused library, rucaparib conditional, profiling panel (AID 1508598); details: patient-derived ovarian cancer cells, CellTiter-Glo viability, 144 h, stronger effect = lower value
[14] = target: NAD(+) hydrolase SARM1 (Homo sapiens) (UniProt Q6SZW1); experiment: blocking NAD cleavage by SARM1 SAM-TIR – cell lysate, NAD-Glo luminescence (AID 1508614;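 active means compound whose remaining NAD level is above about 45 nM, limit read from the data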); details: SAM-TIR HEK293T lysate NADase, at 1 µM, stronger effect = higher value
Chain of NAD(+) hydrolase SARM1 (Homo sapiens) (Q6SZW1 whole entry, looked up, the tested form may be a part): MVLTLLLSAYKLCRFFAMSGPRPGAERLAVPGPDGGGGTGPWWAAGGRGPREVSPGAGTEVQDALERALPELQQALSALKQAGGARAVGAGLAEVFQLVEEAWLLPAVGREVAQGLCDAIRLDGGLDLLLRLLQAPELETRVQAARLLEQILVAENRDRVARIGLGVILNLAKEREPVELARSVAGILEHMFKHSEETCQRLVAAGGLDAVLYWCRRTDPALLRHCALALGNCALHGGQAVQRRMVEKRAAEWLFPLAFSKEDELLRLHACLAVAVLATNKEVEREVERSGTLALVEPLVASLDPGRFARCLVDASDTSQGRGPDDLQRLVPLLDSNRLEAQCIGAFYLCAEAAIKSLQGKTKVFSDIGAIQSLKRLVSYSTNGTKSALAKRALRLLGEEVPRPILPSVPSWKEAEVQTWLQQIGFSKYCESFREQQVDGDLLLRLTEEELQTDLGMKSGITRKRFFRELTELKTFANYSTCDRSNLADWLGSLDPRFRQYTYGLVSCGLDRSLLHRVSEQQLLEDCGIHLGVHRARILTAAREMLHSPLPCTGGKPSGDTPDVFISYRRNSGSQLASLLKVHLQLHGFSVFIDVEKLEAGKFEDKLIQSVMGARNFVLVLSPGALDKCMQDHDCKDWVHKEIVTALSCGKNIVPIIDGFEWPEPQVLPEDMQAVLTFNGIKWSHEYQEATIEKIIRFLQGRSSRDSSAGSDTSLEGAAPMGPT

[15] = target: Mitogen-activated protein kinase 7 (Homo sapiens) (UniProt Q13164); experiment: Gal4-ERK5 driven luciferase induction – cell-based, HTS, primary screen (AID 1508626;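 active means luciferase signal above three times the same-plate solvent-only control wells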;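 further: luciferase driven by Gal4-ERK5 fusion binding five Gal4 sites before minimal TATA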); details: HeLa Gal4-ERK5 transactivation, 18 h, at 5 µM, stronger effect = higher value
Chain of Mitogen-activated protein kinase 7 (Homo sapiens) (Q13164 whole entry, looked up, the tested form may be a part): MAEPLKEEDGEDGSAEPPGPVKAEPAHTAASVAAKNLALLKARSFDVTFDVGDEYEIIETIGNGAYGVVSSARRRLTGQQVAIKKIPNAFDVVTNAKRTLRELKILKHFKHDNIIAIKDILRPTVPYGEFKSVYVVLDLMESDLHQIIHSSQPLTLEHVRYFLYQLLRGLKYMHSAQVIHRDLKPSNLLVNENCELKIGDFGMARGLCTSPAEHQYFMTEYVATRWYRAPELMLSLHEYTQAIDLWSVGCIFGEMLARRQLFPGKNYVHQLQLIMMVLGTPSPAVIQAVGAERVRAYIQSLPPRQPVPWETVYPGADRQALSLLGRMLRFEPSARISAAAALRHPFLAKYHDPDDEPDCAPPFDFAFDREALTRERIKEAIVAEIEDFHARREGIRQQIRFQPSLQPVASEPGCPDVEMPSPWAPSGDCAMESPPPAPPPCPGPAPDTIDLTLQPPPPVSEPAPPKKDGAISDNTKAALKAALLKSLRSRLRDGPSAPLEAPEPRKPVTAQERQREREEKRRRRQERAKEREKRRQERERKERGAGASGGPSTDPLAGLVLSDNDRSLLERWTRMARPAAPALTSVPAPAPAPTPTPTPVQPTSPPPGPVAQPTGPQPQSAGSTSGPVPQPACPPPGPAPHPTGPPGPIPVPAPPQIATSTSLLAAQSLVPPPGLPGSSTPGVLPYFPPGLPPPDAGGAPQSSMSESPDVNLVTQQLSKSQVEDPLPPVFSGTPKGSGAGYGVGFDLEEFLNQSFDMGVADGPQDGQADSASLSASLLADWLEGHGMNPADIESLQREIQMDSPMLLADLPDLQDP

F380Y = experiment: BK channel mutant inhibitors and activators – cell-based, U2OS BacMam, thallium flux, beta subunits, selectivity assay, profiling panel (AID 1259406;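 active means thallium flux through the channel raised or lowered by more than 3 SD from vehicle-only wells, actives on both sides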;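 further: initial slope of Thallos dye fluorescence rise after thallium is added; log ratio against the mean of 0.3% DMSO vehicle wells on the same plate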); details: U2OS BacMam BK variants, at 30 µM
F380Y/beta1 = experiment: as above; details: U2OS BacMam BK variants, at 30 µM
F380Y/beta2Delta = experiment: as above; details: U2OS BacMam BK variants, at 30 µM
[16] = measured here: epithelial PC-3E GFP cell survival
[17] = measured here: mesenchymal TEM4-18 mCherry cell survival
[18] = MELAS cybrid survival, CellTiter-Glo 48 h, stronger effect = higher value
[19] = Rieske KO mouse fibroblast survival, CellTiter-Glo 72 h
[20] = at 0.000305 µM, OCI-C5x cells, with rucaparib 10 µM, 100% = cells with rucaparib alone
[21] = at 0.000305 µM, OCI-C5x cells, without rucaparib
[22] = at 0.000305 µM, OCI-P5x cells, with rucaparib 20 µM, 100% = cells with rucaparib alone
[23] = at 0.000305 µM, OCI-P5x cells, without rucaparib
[24] = at 0.00122 µM, OCI-C5x cells, with rucaparib 10 µM, 100% = cells with rucaparib alone
[25] = at 0.00122 µM, OCI-C5x cells, without rucaparib
[26] = at 0.00122 µM, OCI-P5x cells, with rucaparib 20 µM, 100% = cells with rucaparib alone
[27] = at 0.00122 µM, OCI-P5x cells, without rucaparib
[28] = at 0.00488 µM, OCI-C5x cells, with rucaparib 10 µM, 100% = cells with rucaparib alone
[29] = at 0.00488 µM, OCI-C5x cells, without rucaparib
[30] = at 0.00488 µM, OCI-P5x cells, with rucaparib 20 µM, 100% = cells with rucaparib alone
[31] = at 0.00488 µM, OCI-P5x cells, without rucaparib
[32] = at 0.0195 µM, OCI-C5x cells, with rucaparib 10 µM, 100% = cells with rucaparib alone
[33] = at 0.0195 µM, OCI-C5x cells, without rucaparib
[34] = at 0.0195 µM, OCI-P5x cells, with rucaparib 20 µM, 100% = cells with rucaparib alone
[35] = at 0.0195 µM, OCI-P5x cells, without rucaparib
[36] = at 0.0781 µM, OCI-C5x cells, with rucaparib 10 µM, 100% = cells with rucaparib alone
[37] = at 0.0781 µM, OCI-C5x cells, without rucaparib
[38] = at 0.0781 µM, OCI-P5x cells, with rucaparib 20 µM, 100% = cells with rucaparib alone
[39] = at 0.0781 µM, OCI-P5x cells, without rucaparib
[40] = at 0.313 µM, OCI-C5x cells, with rucaparib 10 µM, 100% = cells with rucaparib alone
[41] = at 0.313 µM, OCI-C5x cells, without rucaparib
[42] = at 0.313 µM, OCI-P5x cells, with rucaparib 20 µM, 100% = cells with rucaparib alone
[43] = at 0.313 µM, OCI-P5x cells, without rucaparib
[44] = at 1.25 µM, OCI-C5x cells, with rucaparib 10 µM, 100% = cells with rucaparib alone
[45] = at 1.25 µM, OCI-C5x cells, without rucaparib
[46] = at 1.25 µM, OCI-P5x cells, with rucaparib 20 µM, 100% = cells with rucaparib alone
[47] = at 1.25 µM, OCI-P5x cells, without rucaparib
[48] = at 5 µM, OCI-C5x cells, with rucaparib 10 µM, 100% = cells with rucaparib alone
[49] = at 5 µM, OCI-C5x cells, without rucaparib
[50] = at 5 µM, OCI-P5x cells, with rucaparib 20 µM, 100% = cells with rucaparib alone
[51] = at 5 µM, OCI-P5x cells, without rucaparib

CC1=C(/C=C/C(C)=C/C=C/C(C)=C/C(=O)O)C(C)(C)CCC1
1.34: normalised cell number [11, 16]
active: viability decrease [3] 102% | inhibition of viability [6] 102% | viability decrease (inhibition) [7] 142% | viability decrease (inhibition) [8] 104% | viability [13, 42] 98.8% | viability [13, 46] 92.2% | viability [13, 50] 93.6% | viability [13, 51] 99.6%
inactive: nuclear beta-catenin stimulation ([1]; at 10 µM) 8.6% | insulin secretion stimulation [2] 1.8% | tube area decrease [4] -33.9% | GLP1 secretion stimulation [5] 14.4% | inhibition [9] -0.523% | mean signal [10] 223 | red/green cell ratio (normalised) [11] 0.69 | z-score [12, 18] -0.0661 and 0.992 | viability [13, 20] 106% | viability [13, 21] 135% | viability [13, 22] 102% | viability [13, 23] 120% | viability [13, 24] 106% | viability [13, 25] 121% | viability [13, 26] 105% | viability [13, 27] 119% | viability [13, 28] 124% | viability [13, 29] 115% | viability [13, 30] 108% | viability [13, 31] 120% | viability [13, 32] 106% | viability [13, 33] 111% | viability [13, 34] 104% | viability [13, 35] 115% | viability [13, 36] 103% | viability [13, 37] 122% | viability [13, 38] 101% | viability [13, 39] 115% | viability [13, 40] 103% | viability [13, 41] 114% | viability [13, 43] 109% | viability [13, 44] 101% | viability [13, 45] 115% | viability [13, 47] 105% | viability [13, 48] 101% | viability [13, 49] 104% | remaining NAD [14] 10 nM | luciferase signal [15] 20 AU | log fold change Tl+ flux (F380Y) 0.0395 | log fold change Tl+ flux (F380Y/beta1) 0.0141 | log fold change Tl+ flux (F380Y/beta2Delta) -0.0201
0.0426 and 0.864: z-score [12, 19]
8.1%: nuclear beta-catenin stimulation ([1]; stimulation, at 2 µM)
0.93: normalised cell number [11, 17]

O=c1[nH]cnc2[nH]ncc12
1.15: normalised cell number [11, 17]
-0.183 and 0.499 and -0.321: z-score [12, 19]
1%: nuclear beta-catenin stimulation ([1]; stimulation, at 2 µM)
active: viability [13, 30] 98.6% | viability [13, 38] 99.6% | viability [13, 46] 91.4% | viability [13, 50] 91.3% | viability [13, 51] 98%
inactive: nuclear beta-catenin stimulation ([1]; at 10 µM) -0.8% | insulin secretion stimulation [2] -2.4% | viability decrease [3] 3.7% | tube area decrease [4] -6.1% | GLP1 secretion stimulation [5] 0.1% | inhibition of viability [6] 2.7% | viability decrease (inhibition) [7] 25% | viability decrease (inhibition) [8] -0.95% | inhibition [9] 10.8% | mean signal [10] 267 | red/green cell ratio (normalised) [11] 1.08 | z-score [12, 18] 0.356 and -0.148 and 0.116 | viability [13, 20] 116% | viability [13, 21] 122% | viability [13, 22] 106% | viability [13, 23] 127% | viability [13, 24] 124% | viability [13, 25] 130% | viability [13, 26] 105% | viability [13, 27] 118% | viability [13, 28] 118% | viability [13, 29] 125% | viability [13, 31] 111% | viability [13, 32] 114% | viability [13, 33] 121% | viability [13, 34] 104% | viability [13, 35] 114% | viability [13, 36] 117% | viability [13, 37] 124% | viability [13, 39] 105% | viability [13, 40] 113% | viability [13, 41] 117% | viability [13, 42] 102% | viability [13, 43] 105% | viability [13, 44] 122% | viability [13, 45] 114% | viability [13, 47] 105% | viability [13, 48] 111% | viability [13, 49] 109% | remaining NAD [14] 10 nM | luciferase signal [15] 36 AU | log fold change Tl+ flux (F380Y) 0.0236 | log fold change Tl+ flux (F380Y/beta1) 0.000941 | log fold change Tl+ flux (F380Y/beta2Delta) -0.00565
1.06: normalised cell number [11, 16]
